# Data from PubChem BioAssay (EPA / NIEHS).
# Values joined by “and” are separate entries in the source; they are usually repeats but may differ in a detail not shown here. Equal values may be shown once. Some structures have more than one record in an assay (separate samples or runs), and their calls can disagree. Active and inactive are the calls of the source. The calls were made as follows: active = hit-call score of the fitted dose curve at least 0.9, where 1 is the maximum; inactive = score below 0.9.
# Read-out: Potassium channel subfamily K member 1 (KCNK1), KCNK1 (gene 3775)
# Assay: LTEA_HepaRG_KCNK1: Life Technologies and Expression Analysis (LTEA) Assay for Potassium channel subfamily K member 1 (KCNK1) using HepaRG (AID 2283511)
# Details: mRNA level, 48 h; actives raise or lower the signal
# How it was run: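 KCNK1 transcript measured by TaqMan qRT-PCR against three housekeeping genes, after HepaRG cells were treated 48 h with eight half-log concentrations (top 100 uM, 0.5% DMSO). Curves fitted bidirectionally relative to vehicle.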
Structure (SMILES),outcome,AC50
CCOC(=O)C(Cl)Cc1cc(-n2nc(C)n(C(F)F)c2=O)c(F)cc1Cl (configuration not stated),inactive,
CCc1nn(C)c(C(=O)NCc2ccc(C(C)(C)C)cc2)c1Cl,,9.92 µM (active)
COC(=O)N(OC)c1ccccc1COc1ccn(-c2ccc(Cl)cc2)n1,,86.2 µM (active)
N#CC(CCc1ccc(Cl)cc1)(Cn1cncn1)c1ccccc1 (configuration not stated),,44.6 µM (active)
CNC(=O)ON=CC(C)(C)SC,inactive,
CCNc1nc(Cl)nc(NC(C)C)n1,inactive,
CCON=C(CC)C1=C(O)CC(c2c(C)cc(C)cc2C)CC1=O (configuration not stated),inactive,
CCCC1COC(Cn2cncn2)(c2ccc(Cl)cc2Cl)O1 (configuration not stated),inactive,
CCCCOC(=O)c1ccccc1C(=O)OCCCC,inactive,
COC(=O)c1ccccc1C(=O)OC,inactive,
C=CCC1=C(C)C(OC(=O)C2C(C=C(C)C)C2(C)C)CC1=O (configuration not stated),inactive,
COP(N)(=O)SC (configuration not stated),inactive,
O=C(O)COc1nc(Cl)c(Cl)cc1Cl,inactive,
COc1ccc(C(c2ccc(OC)cc2)C(Cl)(Cl)Cl)cc1,inactive,
COC(=O)C=C(C)OP(=O)(OC)OC,inactive,
CCOc1cc(Oc2ccc(C(F)(F)F)cc2Cl)ccc1[N+](=O)[O-],,30 µM (active)
CCOC(=O)CC(SP(=S)(OC)OC)C(=O)OCC (configuration not stated),inactive,
CNC(=S)S,inactive,
CCCN(CCC)c1c([N+](=O)[O-])cc(S(N)(=O)=O)cc1[N+](=O)[O-],inactive,93.5 µM (active)
CC(C)C1(C)N=C(c2nc3ccccc3cc2C(=O)O)NC1=O (configuration not stated),inactive,
CC(Oc1ccc(Cl)cc1Cl)C(=O)O (configuration not stated),inactive,
O=C(Nc1ccccc1)Nc1ccnc(Cl)c1,inactive,
Cc1ccc(-c2c(Cl)nc(C#N)n2S(=O)(=O)N(C)C)cc1,,50 µM (active)
C#CCOS(=O)OC1CCCCC1Oc1ccc(C(C)(C)C)cc1 (configuration not stated),,21.5 µM (active)
CCCCC(CC)COC(=O)c1ccccc1C(=O)OCC(CC)CCCC (configuration not stated),inactive,

# Read-out: Keratin 19 (KRT19), KRT19 (gene 3880)
# Assay: LTEA_HepaRG_KRT19: Life Technologies and Expression Analysis (LTEA) Assay for Keratin 19 (KRT19) using HepaRG (AID 2283512)
# Details: mRNA level, 48 h; actives raise or lower the signal
# How it was run: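 KRT19 transcript levels, measured by Fluidigm qRT-PCR against three housekeeping genes, are fitted for gain or loss of signal relative to DMSO. Human HepaRG cells receive test chemicals (top 100 uM, half-log steps, 0.5% DMSO) for 48 hours.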
Structure (SMILES),outcome,AC50
CCOC(=O)C(Cl)Cc1cc(-n2nc(C)n(C(F)F)c2=O)c(F)cc1Cl (configuration not stated),inactive,
CCc1nn(C)c(C(=O)NCc2ccc(C(C)(C)C)cc2)c1Cl,,0.616 µM (active)
COC(=O)N(OC)c1ccccc1COc1ccn(-c2ccc(Cl)cc2)n1,,23.3 µM (active)
N#CC(CCc1ccc(Cl)cc1)(Cn1cncn1)c1ccccc1 (configuration not stated),inactive,
CNC(=O)ON=CC(C)(C)SC,inactive,
CCNc1nc(Cl)nc(NC(C)C)n1,,26.1 µM (active)
CCON=C(CC)C1=C(O)CC(c2c(C)cc(C)cc2C)CC1=O (configuration not stated),inactive,
CCCC1COC(Cn2cncn2)(c2ccc(Cl)cc2Cl)O1 (configuration not stated),,1.12 µM (active)
CCCCOC(=O)c1ccccc1C(=O)OCCCC,inactive,
COC(=O)c1ccccc1C(=O)OC,inactive,
C=CCC1=C(C)C(OC(=O)C2C(C=C(C)C)C2(C)C)CC1=O (configuration not stated),,50 µM (active) and 88.1 µM (active) and 40.4 µM (active)
COP(N)(=O)SC (configuration not stated),inactive,
O=C(O)COc1nc(Cl)c(Cl)cc1Cl,inactive,
COc1ccc(C(c2ccc(OC)cc2)C(Cl)(Cl)Cl)cc1,,74.2 µM (active)
COC(=O)C=C(C)OP(=O)(OC)OC,inactive,
CCOc1cc(Oc2ccc(C(F)(F)F)cc2Cl)ccc1[N+](=O)[O-],,33.8 µM (active)
CCOC(=O)CC(SP(=S)(OC)OC)C(=O)OCC (configuration not stated),inactive,
CNC(=S)S,inactive,
CCCN(CCC)c1c([N+](=O)[O-])cc(S(N)(=O)=O)cc1[N+](=O)[O-],inactive,93.8 µM (active) and 72.5 µM (active)
CC(C)C1(C)N=C(c2nc3ccccc3cc2C(=O)O)NC1=O (configuration not stated),inactive,
CC(Oc1ccc(Cl)cc1Cl)C(=O)O (configuration not stated),inactive,
O=C(Nc1ccccc1)Nc1ccnc(Cl)c1,,28.1 µM (active)
Cc1ccc(-c2c(Cl)nc(C#N)n2S(=O)(=O)N(C)C)cc1,,22.3 µM (active)
C#CCOS(=O)OC1CCCCC1Oc1ccc(C(C)(C)C)cc1 (configuration not stated),,12.8 µM (active)
CCCCC(CC)COC(=O)c1ccccc1C(=O)OCC(CC)CCCC (configuration not stated),inactive,

# Read-out: JUN Transcription Factor, JUN (gene 3725)
# Assay: LTEA_HepaRG_JUN: Life Technologies and Expression Analysis (LTEA) Assay for JUN Transcription Factor using HepaRG (AID 2283513)
# Details: mRNA level, 48 h; actives raise or lower the signal
# How it was run: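 mRNA measured by TaqMan qRT-PCR after 48 h chemical exposure of HepaRG cultures; normalization to three housekeeping genes. Duplicate eight-point half-log curves from 100 uM in 0.5% DMSO; gain or loss fitted against DMSO baseline.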
Structure (SMILES),outcome,AC50
CCOC(=O)C(Cl)Cc1cc(-n2nc(C)n(C(F)F)c2=O)c(F)cc1Cl (configuration not stated),inactive,
CCc1nn(C)c(C(=O)NCc2ccc(C(C)(C)C)cc2)c1Cl,inactive,
COC(=O)N(OC)c1ccccc1COc1ccn(-c2ccc(Cl)cc2)n1,inactive,
N#CC(CCc1ccc(Cl)cc1)(Cn1cncn1)c1ccccc1 (configuration not stated),,90.3 µM (active)
CNC(=O)ON=CC(C)(C)SC,inactive,
CCNc1nc(Cl)nc(NC(C)C)n1,inactive,
CCON=C(CC)C1=C(O)CC(c2c(C)cc(C)cc2C)CC1=O (configuration not stated),inactive,
CCCC1COC(Cn2cncn2)(c2ccc(Cl)cc2Cl)O1 (configuration not stated),inactive,
CCCCOC(=O)c1ccccc1C(=O)OCCCC,inactive,
COC(=O)c1ccccc1C(=O)OC,inactive,
C=CCC1=C(C)C(OC(=O)C2C(C=C(C)C)C2(C)C)CC1=O (configuration not stated),inactive,
COP(N)(=O)SC (configuration not stated),inactive,
O=C(O)COc1nc(Cl)c(Cl)cc1Cl,inactive,
COc1ccc(C(c2ccc(OC)cc2)C(Cl)(Cl)Cl)cc1,inactive,
COC(=O)C=C(C)OP(=O)(OC)OC,inactive,
CCOc1cc(Oc2ccc(C(F)(F)F)cc2Cl)ccc1[N+](=O)[O-],inactive,
CCOC(=O)CC(SP(=S)(OC)OC)C(=O)OCC (configuration not stated),inactive,
CNC(=S)S,inactive,
CCCN(CCC)c1c([N+](=O)[O-])cc(S(N)(=O)=O)cc1[N+](=O)[O-],,94.2 µM (active) and 79.3 µM (active) and 74.8 µM (active)
CC(C)C1(C)N=C(c2nc3ccccc3cc2C(=O)O)NC1=O (configuration not stated),inactive,
CC(Oc1ccc(Cl)cc1Cl)C(=O)O (configuration not stated),inactive,
O=C(Nc1ccccc1)Nc1ccnc(Cl)c1,inactive,
Cc1ccc(-c2c(Cl)nc(C#N)n2S(=O)(=O)N(C)C)cc1,inactive,
C#CCOS(=O)OC1CCCCC1Oc1ccc(C(C)(C)C)cc1 (configuration not stated),inactive,
CCCCC(CC)COC(=O)c1ccccc1C(=O)OCC(CC)CCCC (configuration not stated),inactive,
